Experimental data from PubChem BioAssay (Tox21).
Activity calls are given as the source filed them. Unless noted, calls come from the whole dose curve; as a rule, active = well fitted curve in the direction sought with a large enough effect in the repeat runs; inconclusive = weak or mixed curves; inactive = no such curve, though single readings can be large; an effect the other way counts as inactive or inconclusive.

Key:
[1] = qHTS assay to identify small molecule antagonists of the thyroid receptor (TR) signaling pathway - cell viability counter screen (AID 743064); note: nearly all actives have a fitted effect of over 50% in size; note: potency is the fitted concentration of half-maximal effect
How it was run: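 GH3.TRE-Luc rat pituitary cells carrying a TRE-luciferase reporter were treated with compound plus 1 nM T3 (final) for 23.5 h at 37 °C. Viability was then read in the same wells by CellTiter-Fluor fluorescence after a further 30 min.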

[2] = qHTS assay to identify small molecule antagonists of the thyroid receptor (TR) signaling pathway (AID 743065); note: nearly all actives have a fitted effect of over 55% in size; note: potency is the fitted concentration of half-maximal effect
How it was run: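 Antagonism measured as loss of luciferase signal in GH3 cells stably carrying a TRE-luciferase reporter, co-treated with compound and T3 (1 nM final) for 23.5 h at 37 C. Viability was read in the same well by CellTiter-Fluor.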

[3] = test system: thyroid hormone receptor (rat, GH3 cells); test: qHTS assay to identify small molecule agonists of the thyroid receptor (TR) signaling pathway (AID 743066; calls by dose curve)
[4] = qHTS assay to identify small molecule antagonists of the estrogen receptor alpha (ER-alpha) signaling pathway - cell viability counter screen (AID 743074; calls by dose curve;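 note: HEK293 cells carrying ER-alpha-UAS-bla reporter stimulated with 17beta-estradiol; nearly all actives have a fitted effect of over 45% in size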)
[5] = target: Estrogen receptor (Homo sapiens) (UniProt P03372); test: qHTS assay to identify small molecule agonists of the estrogen receptor alpha (ER-alpha) signaling pathway (AID 743075; calls by dose curve;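 note: HEK293 GripTite cells with ER-alpha and UAS-driven beta-lactamase reporter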; note: potency is the fitted concentration of half-maximal effect)
Estrogen receptor (Homo sapiens), sequence (P03372 whole entry, looked up): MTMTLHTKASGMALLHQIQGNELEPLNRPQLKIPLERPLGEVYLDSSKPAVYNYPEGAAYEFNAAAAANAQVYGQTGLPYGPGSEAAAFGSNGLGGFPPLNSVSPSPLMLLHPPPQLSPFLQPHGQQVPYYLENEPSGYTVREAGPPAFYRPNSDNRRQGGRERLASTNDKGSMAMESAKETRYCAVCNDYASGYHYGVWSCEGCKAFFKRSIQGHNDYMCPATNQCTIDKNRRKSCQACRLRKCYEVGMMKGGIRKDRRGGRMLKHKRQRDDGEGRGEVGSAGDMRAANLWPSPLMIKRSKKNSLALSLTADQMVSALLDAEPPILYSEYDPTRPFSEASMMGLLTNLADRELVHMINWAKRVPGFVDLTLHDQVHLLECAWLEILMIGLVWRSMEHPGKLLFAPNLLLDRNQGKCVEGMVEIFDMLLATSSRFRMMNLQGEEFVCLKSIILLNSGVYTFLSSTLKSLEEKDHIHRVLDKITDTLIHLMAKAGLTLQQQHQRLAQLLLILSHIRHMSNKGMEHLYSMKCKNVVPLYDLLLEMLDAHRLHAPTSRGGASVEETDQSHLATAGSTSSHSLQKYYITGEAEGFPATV

[6] = target: Estrogen receptor (Homo sapiens) (UniProt P03372); test: qHTS assay to identify small molecule agonists of the estrogen receptor alpha (ER-alpha) signaling pathway using the BG1 cell line (AID 743079); details: BG1Luc4E2 cells, ERE-luciferase agonist, 22 h; activation: at 70.3 µM (top of the series); note: nearly all actives have a fitted effect of over 20% in size; note: potency is the fitted concentration of half-maximal effect
Aromatase (Homo sapiens) = Aromatase (Homo sapiens) (UniProt P11511); test: qHTS assay to identify aromatase inhibitors (AID 743083); note: nearly all actives have a fitted effect of over 55% in size
Aromatase (Homo sapiens), sequence (P11511 whole entry, looked up): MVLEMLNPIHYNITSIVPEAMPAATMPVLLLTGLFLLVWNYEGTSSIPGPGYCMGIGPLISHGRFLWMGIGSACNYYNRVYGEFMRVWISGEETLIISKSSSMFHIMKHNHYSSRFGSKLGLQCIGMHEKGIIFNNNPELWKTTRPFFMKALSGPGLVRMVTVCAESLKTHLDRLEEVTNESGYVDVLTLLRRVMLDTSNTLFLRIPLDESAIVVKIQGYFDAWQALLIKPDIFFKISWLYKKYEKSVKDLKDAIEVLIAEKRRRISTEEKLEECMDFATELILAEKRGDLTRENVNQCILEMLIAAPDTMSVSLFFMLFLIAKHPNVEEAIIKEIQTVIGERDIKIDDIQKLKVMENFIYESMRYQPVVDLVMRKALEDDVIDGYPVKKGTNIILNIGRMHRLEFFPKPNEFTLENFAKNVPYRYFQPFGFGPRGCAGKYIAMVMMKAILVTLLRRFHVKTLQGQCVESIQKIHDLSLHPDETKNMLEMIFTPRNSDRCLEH

[7] = qHTS assay to identify aromatase inhibitors - cell viability counter screen (AID 743084);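 note: cells stimulated with testosterone during compound exposure; nearly all actives have a fitted effect of over 55% in size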
[8] = target: Aryl hydrocarbon receptor (Homo sapiens) (UniProt P35869); test: qHTS assay to identify small molecule that activate the aryl hydrocarbon receptor (AhR) signaling pathway (AID 743085);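 note: HG2L7.5c1 human HepG2 liver cells with stably integrated DRE-driven firefly reporter; nearly all actives have a fitted effect of over 15% in size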
Aryl hydrocarbon receptor (Homo sapiens), sequence (P35869 whole entry, looked up): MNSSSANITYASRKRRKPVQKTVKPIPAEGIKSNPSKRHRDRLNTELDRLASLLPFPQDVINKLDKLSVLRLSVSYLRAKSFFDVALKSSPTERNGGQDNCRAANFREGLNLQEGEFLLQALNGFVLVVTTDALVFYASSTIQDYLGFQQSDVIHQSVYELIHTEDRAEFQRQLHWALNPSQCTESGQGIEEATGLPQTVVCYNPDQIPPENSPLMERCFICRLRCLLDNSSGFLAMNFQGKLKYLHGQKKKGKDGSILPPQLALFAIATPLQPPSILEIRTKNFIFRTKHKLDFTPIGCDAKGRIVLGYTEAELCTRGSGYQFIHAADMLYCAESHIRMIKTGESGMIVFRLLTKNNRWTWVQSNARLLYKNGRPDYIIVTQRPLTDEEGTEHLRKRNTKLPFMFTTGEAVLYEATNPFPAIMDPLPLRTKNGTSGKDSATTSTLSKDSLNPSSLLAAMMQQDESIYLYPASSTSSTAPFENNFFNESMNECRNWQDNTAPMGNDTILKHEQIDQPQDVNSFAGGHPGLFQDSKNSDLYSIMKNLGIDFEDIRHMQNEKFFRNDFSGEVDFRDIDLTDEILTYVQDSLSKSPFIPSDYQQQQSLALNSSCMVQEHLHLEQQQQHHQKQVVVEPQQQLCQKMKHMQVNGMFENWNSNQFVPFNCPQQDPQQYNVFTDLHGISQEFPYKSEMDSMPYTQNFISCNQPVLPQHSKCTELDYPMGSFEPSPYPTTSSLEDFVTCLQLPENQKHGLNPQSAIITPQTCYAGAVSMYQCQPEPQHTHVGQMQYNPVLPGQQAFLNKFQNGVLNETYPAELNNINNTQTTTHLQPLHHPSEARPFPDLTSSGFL
How it was run: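 HepG2 cells (HG2L7.5c1) stably carrying a firefly luciferase reporter driven by 20 dioxin responsive elements were exposed to compound for 24 h at 37C after a 5 h settling period; luminescence rise (ONE-Glo) indicated activation.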

[9] = qHTS assay to identify small molecule that activate the aryl hydrocarbon receptor (AhR) signaling pathway - cell viability counter screen (AID 743086);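 note: HepG2 liver cells carrying the AhR DRE luciferase reporter; nearly all actives have a fitted effect of over 45% in size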
How it was run: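 Cytotoxicity counter screen: CellTiter-Fluor signal (30 min, 37 C) in 4000 HepG2 cells/well carrying the DRE-luciferase reporter, following 24 h compound exposure at 37 C.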

[10] = qHTS assay to identify small molecule antagonists of the estrogen receptor alpha (ER-alpha) signaling pathway using the BG1 cell line (AID 743080; calls by dose curve;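 note: BG1 cells stimulated with 17beta-estradiol alongside compound; nearly all actives have a fitted effect of over 25% in size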)
How it was run: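 Luminescence from a 4×ERE-luciferase reporter in BG1-Luc-4E2 cells served as read-out. Cells, pre-cultured 5 days in stripped-serum phenol-red-free medium, were exposed to compound with 17beta-estradiol co-stimulation for 21.5 h at 37 C.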

[11] = qHTS assay to identify small molecule antagonists of the estrogen receptor alpha (ER-alpha) signaling pathway using the BG1 cell line - cell viability counter screen (AID 743081);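 note: compound given together with 17beta-estradiol as the ER stimulus; nearly all actives have a fitted effect of over 45% in size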
[12] = target: Nuclear receptor subfamily 1 group I member 2 (Rattus norvegicus) (UniProt Q9R1A7); test: Rat pregnane X receptor (rPXR) activation by small molecules, qHTS assay (AID 1346983); details: rPXR luciferase reporter cells, One-Glo luminescence, 24 h; max activation: stronger effect = higher value; note: nearly all actives have a fitted effect of over 20% in size
Nuclear receptor subfamily 1 group I member 2 (Rattus norvegicus), sequence (Q9R1A7 whole entry, looked up): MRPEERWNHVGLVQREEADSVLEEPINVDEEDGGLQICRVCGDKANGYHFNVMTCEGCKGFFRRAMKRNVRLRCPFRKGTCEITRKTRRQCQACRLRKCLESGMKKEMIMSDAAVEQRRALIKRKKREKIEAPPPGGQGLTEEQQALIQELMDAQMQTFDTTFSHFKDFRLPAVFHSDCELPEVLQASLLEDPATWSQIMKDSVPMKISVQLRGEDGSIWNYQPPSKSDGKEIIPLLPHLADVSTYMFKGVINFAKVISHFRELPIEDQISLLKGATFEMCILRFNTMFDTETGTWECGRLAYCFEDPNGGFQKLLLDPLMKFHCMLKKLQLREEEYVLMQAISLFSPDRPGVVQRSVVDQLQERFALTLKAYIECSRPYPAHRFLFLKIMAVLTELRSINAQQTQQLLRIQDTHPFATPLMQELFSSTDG
How it was run: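 Luminescent readout (One-Glo luciferase, 30 min room temperature) followed 24 hr compound treatment at 37 C of rPXR cells plated 2,000 per well and preincubated 5hr; qHTS format with compounds delivered in DMSO.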

[13] = target: Estrogen receptor (Homo sapiens) (UniProt P03372); test: qHTS assay to identify small molecule antagonists of the estrogen receptor alpha (ER-alpha) signaling pathway (AID 743069; active = well fitted curve in the direction sought with a large enough effect in the signal ratio in the repeat runs, not every such curve was filed as active; inconclusive = weak or mixed curves, or effect the other way; inactive = no such curve, though single readings can be large or run the other way; the % refers to the signal ratio)
How it was run: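 Antagonist mode: compounds in DMSO were co-added with 17beta-estradiol to ER-alpha-bla HEK293 cells (2% charcoal-stripped serum) and left 18 h at 37C. Reporter inhibition was measured as FRET fluorescence after 2 h LiveBLAzer substrate at room temperature.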

[14] = target: Peroxisome proliferator-activated receptor gamma (Homo sapiens) (UniProt P37231); test: qHTS assay to identify small molecule agonists of the peroxisome proliferator-activated receptor gamma (PPARg) signaling pathway (AID 743094; active = well fitted activation curve with a large enough effect in the signal ratio in the repeat runs, not every such curve was filed as active; inconclusive = weak or mixed curves, or effect the other way; inactive = no such curve, though single readings can be large or run the other way; the % refers to the signal ratio)
Peroxisome proliferator-activated receptor gamma (Homo sapiens), sequence (P37231 whole entry, looked up): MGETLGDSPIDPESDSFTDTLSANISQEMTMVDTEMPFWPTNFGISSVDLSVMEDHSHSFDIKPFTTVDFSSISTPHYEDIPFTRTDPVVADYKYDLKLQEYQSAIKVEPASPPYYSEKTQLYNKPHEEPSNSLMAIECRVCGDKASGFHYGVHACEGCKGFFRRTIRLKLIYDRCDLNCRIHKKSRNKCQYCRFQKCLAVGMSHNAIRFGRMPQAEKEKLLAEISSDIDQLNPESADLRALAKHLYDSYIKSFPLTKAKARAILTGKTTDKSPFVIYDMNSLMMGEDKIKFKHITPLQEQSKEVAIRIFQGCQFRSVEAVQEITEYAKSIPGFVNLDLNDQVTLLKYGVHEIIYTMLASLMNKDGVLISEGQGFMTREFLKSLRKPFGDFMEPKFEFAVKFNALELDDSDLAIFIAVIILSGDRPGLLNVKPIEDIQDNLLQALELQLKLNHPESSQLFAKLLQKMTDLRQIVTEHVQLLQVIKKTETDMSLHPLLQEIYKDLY
How it was run: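 Cell-based bla reporter, HEK293H background, PPARg-driven UAS. Pre-incubation 5 h, 37C, 5% CO2. Compound 17 h, 37C. Substrate 1 h RT; fluorescence.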

[15] = target: Nuclear receptor subfamily 1 group I member 2 (Homo sapiens) (UniProt O75469); test: Human pregnane X receptor (PXR) activation by small molecules, qHTS assay (AID 1346985); note: nearly all actives have a fitted effect of over 40% in size; note: potency is the fitted concentration of half-maximal effect
How it was run: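 DPX-2 cells (HepG2 co-transfected with a PXR response element and a CYP3A4-promoter luciferase construct) were seeded at 2,000 per well, rested 5 hr at 37C, then exposed to DMSO-dissolved compounds for 24 hr. Activation was read as luciferase luminescence.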

[16] = target: Nuclear receptor subfamily 1 group I member 2 (Homo sapiens) (UniProt O75469); test: CYP3A4 induction through human pregnane X receptor (PXR) by small molecules, qHTS assay (AID 1346984); note: nearly all actives have a fitted effect of over 40% in size; note: potency is the fitted concentration of half-maximal effect
How it was run: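 Human PXR activation is tracked via CYP3A4 promoter-luciferase in DPX-2 (HepG2) cells. Compounds treat cells for 24hr at 37C, and luminescence is read after One-Glo.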
% is set by controls: 0 for no effect and ±100 for the full control effect.

CC(=O)[C@@]1(O)CC[C@H]2[C@@H]3C=C(Cl)C4=CC(=O)CC[C@]4(C)[C@H]3CC[C@@]21C
active: Potency [2] 29.8 µM | Potency [6] 29.8 µM
inactive: Potency [1] | Potency [3] | Potency [4] | Potency [5] | Potency (Aromatase (Homo sapiens)) | Potency [7] | Potency [8] | Potency [9]

CN1CCC(CN2c3ccccc3Sc3ccccc32)C1 (stereo not given)
active: Potency [2] 11.9 µM
inactive: Potency [4] | Potency [5] | Potency [6] | Potency [10] | Potency [11] | Potency (Aromatase (Homo sapiens)) | Potency [7] | max activation [12] -2.87%

O=C(O[C@H]1CN2CCC1CC2)N1CCc2ccccc2[C@@H]1c1ccccc1
inactive: Potency [4] | Potency [11] | Potency (Aromatase (Homo sapiens)) | Potency [7] | Potency [8] | Potency [9]
active: Potency [1] 23.7 µM | Potency [2] 23.7 µM

CCCC(=O)O[C@]1(C(=O)COC(=O)CC)[C@@H](C)C[C@H]2[C@@H]3CCC4=CC(=O)C=C[C@]4(C)[C@@]3(F)[C@@H](O)C[C@@]21C
inactive: Potency [1] | Potency [2] | Potency [3] | Potency [4] | Potency [5] | Potency [6] | Potency (Aromatase (Homo sapiens)) | Potency [7]

CN1CCN(C2=Nc3ccccc3Cc3ccccc32)CC1
active: Potency [1] 13.3 µM | Potency [2] 23.7 µM
inactive: Potency [3] | Potency [13] | Potency [4] | Potency [5] | Potency [6] | Potency [10] | Potency [11] | Potency (Aromatase (Homo sapiens)) | Potency [7] | Potency [8] | Potency [9] | Potency [14]

CC(=O)c1ccc2c(c1)N(CCCN1CCN(CCO)CC1)c1ccccc1S2
inactive: Potency [4] | Potency [10] | max activation [12] -12.2% | Potency [15]
active: Potency [1] 13.3 µM | Potency [2] 13.3 µM

C[C@]12CCC(=O)C[C@@H]1CC[C@@H]1[C@@H]2CC[C@]2(C)C=CC[C@@H]12
active: Potency [5] 8.49 µM [inconclusive] | Potency [6] 11.9 µM
inactive: Potency [3] | Potency [4] | Potency [11] | Potency (Aromatase (Homo sapiens)) | Potency [7] | Potency [9] | Potency [14] | Potency [16] | Potency [15]

c1ccc2c(c1)Sc1ccccc1N2CCN1CCCC1
inactive: Potency [3] | Potency [4] | Potency (Aromatase (Homo sapiens)) | Potency [7] | Potency [14]
active: Potency [1] 11.9 µM | Potency [2] 29.8 µM | Potency [16] 10 µM | Potency [15] 25.1 µM

CC#CCC(C)[C@H](O)/C=C/[C@@H]1[C@H]2C/C(=C/CCCC(=O)O)C[C@H]2C[C@H]1O (stereo not given in full)
inactive: Potency [1] | Potency [2] | Potency [3] | Potency [13] | Potency [4] | Potency [5] | Potency [10] | Potency (Aromatase (Homo sapiens)) | Potency [7] | Potency [8] | Potency [14]
active: Potency [6] 29.8 µM

COc1ccc(CNCC(O)COc2ccc3[nH]c(=O)ccc3c2)cc1OC (stereo not given)
inactive: Potency [2] | Potency [3] | Potency [4] | Potency [11] | Potency (Aromatase (Homo sapiens)) | Potency [7] | Potency [8] | Potency [9] | Potency [14]

Cc1ccc(C2(O)CCN(CCCC(=O)c3ccc(F)cc3)CC2)cc1
active: Potency [1] 13.3 µM
inactive: Potency [3] | Potency [13] | Potency [4] | Potency [5] | Potency [6] | Potency [10] | Potency [11] | Potency (Aromatase (Homo sapiens)) | Potency [7]

CCOC(=O)CN[C@@H](C(=O)N1CC[C@H]1C(=O)NCc1ccc(/C(N)=N/O)cc1)C1CCCCC1
inactive: Potency [4] | Potency [5] | Potency [6] | Potency [10] | Potency [11] | Potency (Aromatase (Homo sapiens)) | Potency [14]

Nc1ccc(S(=O)(=O)Nc2ncccn2)cc1
inactive: Potency [16] | Potency [15]
